98 compounds from PubChem BioAssay AID1942 (Johns Hopkins Ion Channel Center, 2009) can be followed below.

About 580 (24%) of roughly 2,400 compounds were called active. Only a sample is shown. Values without a mark were called inactive.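 How the source made its calls: active means activity change at or above the mean plus 3 SD of buffer wells without dofetilide, per plate; inactive means the rest.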

Chain of Potassium voltage-gated channel subfamily KQT member 2 (Rattus norvegicus) (O88943 whole entry, looked up): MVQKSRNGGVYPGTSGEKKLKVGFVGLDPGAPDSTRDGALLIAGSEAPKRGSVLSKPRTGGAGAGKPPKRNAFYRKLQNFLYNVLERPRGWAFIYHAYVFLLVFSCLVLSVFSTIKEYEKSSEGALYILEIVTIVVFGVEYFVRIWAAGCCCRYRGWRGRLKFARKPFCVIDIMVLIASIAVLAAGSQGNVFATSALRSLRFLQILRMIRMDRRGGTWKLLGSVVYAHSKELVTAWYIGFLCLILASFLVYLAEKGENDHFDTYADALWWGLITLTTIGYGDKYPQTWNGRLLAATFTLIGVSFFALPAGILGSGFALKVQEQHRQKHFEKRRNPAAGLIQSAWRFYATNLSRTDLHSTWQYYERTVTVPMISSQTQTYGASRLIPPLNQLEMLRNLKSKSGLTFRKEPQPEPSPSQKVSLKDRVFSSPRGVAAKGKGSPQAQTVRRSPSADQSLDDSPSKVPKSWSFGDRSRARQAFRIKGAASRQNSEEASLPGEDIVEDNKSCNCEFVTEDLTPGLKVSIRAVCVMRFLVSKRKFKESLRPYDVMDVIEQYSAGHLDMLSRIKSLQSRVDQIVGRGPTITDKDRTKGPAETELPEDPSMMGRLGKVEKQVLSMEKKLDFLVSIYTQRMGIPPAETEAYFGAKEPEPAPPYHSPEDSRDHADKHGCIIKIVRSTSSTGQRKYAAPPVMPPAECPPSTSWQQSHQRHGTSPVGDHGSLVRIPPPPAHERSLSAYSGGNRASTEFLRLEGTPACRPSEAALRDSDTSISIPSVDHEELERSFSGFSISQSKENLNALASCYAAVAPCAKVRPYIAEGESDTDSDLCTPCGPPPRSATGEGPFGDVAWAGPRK

This assay has as its target Potassium voltage-gated channel subfamily KQT member 2 (Rattus norvegicus) (UniProt O88943). Briefly: rat KCNQ2 channel activation by compounds alone, confirmation, counter-screen for hERG block protector project, cell-based, CHO, FluxOR thallium flux (AID 1942).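 Further: normalized value minus buffer-control mean plus three SD of buffer wells.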 The following applies: CHO-KCNQ2 cells, FluxOR thallium flux fluorescence; at 10 µM; hits give high values.
With `O=C(NC1CCN(c2ncccn2)CC1)c1c(F)cccc1F`, the activity change, less the hit threshold is -9.6%.

With `O=C(NC(=S)NCCC1=CCCCC1)c1ccc(Br)o1`, the activity change, less the hit threshold was 3.5% (active).

Regarding `Cc1nc2cc3sc(C)nc3cc2s1`, the activity change, less the hit threshold is -9.2%.

In the case of `CCOC(=O)CN1N=C(/C=C/c2ccc(OC)cc2)CCC1=O`, the activity change, less the hit threshold was -17.3%.

On to `Brc1ccc(-c2csc(N3CCCCCC3)n2)cc1`, for which the activity change, less the hit threshold is -13.8%.

Take `CC(=O)Cn1c(=O)c2c(nc3n2CCCN3Cc2ccccc2)n(C)c1=O`: the activity change, less the hit threshold was -11.9%.

For `Cc1cc(C)c(-c2c(O)c3c(n(C)c2=O)CC(C)(C)CC3=O)c(C)c1`, the activity change, less the hit threshold is -18.3%.

As for `Oc1c(Br)cc(Br)cc1CNc1cccc2cccnc12`, the activity change, less the hit threshold is -29.6%.

With `CC(C)CCn1c(SCC(=O)NC2CC2)nc2cc(Cl)ccc2c1=O`, the activity change, less the hit threshold was -8.5%.

Consider `CC(C)(C)c1cc(-c2n[nH]c(=S)n2-c2ccccc2F)n[nH]1`, for which the activity change, less the hit threshold was 11.5% (active).

With `Cc1ccccc1NC(=S)NC(=O)c1cc(-c2ccccc2)nc2ccccc12`, the activity change, less the hit threshold was 2% (active).

For the compound `CCOc1ccc(NC(=O)CSc2nc3nc(C)cc(C)n3n2)cc1`, the activity change, less the hit threshold is -14.8%.

With `COc1cc(-c2nnc(SCC(=O)O)n2-c2ccccc2)cc(OC)c1OC`, the activity change, less the hit threshold was -13.9%.

For `O=C(C1CC1)N1N=C(c2ccccc2)CC1(O)C(F)(F)C(F)(F)F` (stereo not drawn), the activity change, less the hit threshold is -22.1%.

Regarding `O=C1c2ccccc2NC(c2ccc(Br)s2)N1O` (stereo not drawn), the activity change, less the hit threshold is 70.9% (active).

Turning to `CCOC(=O)c1ccc(Oc2cc(C)nc(SC)n2)cc1`, the activity change, less the hit threshold was 11.9% (active).

Regarding `CCOC(=O)c1nc(C)n(-c2ccc(Cl)cc2)n1`, the activity change, less the hit threshold was -12.5%.

For the compound `NC(=O)C1CCN(C(=O)c2cc3c(s2)CCCC3)CC1`, the activity change, less the hit threshold was 12% (active).

Turning to `O=C(N/N=C/c1ccccn1)c1cc(-c2ccc(Br)cc2)nc2ccccc12`, the activity change, less the hit threshold was -26.1%.

Consider `CN(CC(=O)Nc1nc2ccccc2s1)S(=O)(=O)c1ccc(Cl)cc1`, for which the activity change, less the hit threshold is -27%.

Regarding `O=C1NC(=O)/C(=C/c2cc3c(cc2Br)OCO3)S1`, the activity change, less the hit threshold is -28.6%.

Turning to `COCCNC(=O)C(c1ccc(C)o1)N(Cc1ccc(OC)cc1)C(=O)Cn1nnc2ccccc21` (stereo not drawn), the activity change, less the hit threshold is 19.1% (active).

Consider `CC(C)(C)OC(=O)N1CCC2(CC1)Oc1ccc(Cl)cc1C(=O)C21CC(c2ccc(Cl)cc2)=NO1` (stereo not drawn), for which the activity change, less the hit threshold is -20.7%.

Take `O=C(CCl)NCCN1C(=O)S/C(=C\c2cccnc2)C1=O`: the activity change, less the hit threshold was -19%.

Take `O=C(CN1C(=O)S/C(=C\c2cccs2)C1=O)Nc1ccc(C(=O)O)c(O)c1`: the activity change, less the hit threshold is 21.5% (active).

Take `Cc1nc2ccc(C(=O)O)cc2[nH]1`: the activity change, less the hit threshold was -10.4%.

Regarding `Cc1ccc(NC(=O)c2cc(NC(=O)/C=C\C(=O)O)ccc2N2CCCCC2)cc1`, the activity change, less the hit threshold is 3.1% (active).

On to `CCn1c(=S)[nH]c2sc3c(c2c1=O)CCCCC3`, for which the activity change, less the hit threshold is 97.9% (active).

In the case of `CC1CCC(N2CCN(C(=O)c3ccccc3F)CC2)CC1` (stereo not drawn), the activity change, less the hit threshold was -9.6%.

With `CCCOc1ccc(C2NC(=S)NC(c3ccccc3)=C2C(=O)Nc2ccc(C)cc2)cc1OC` (stereo not drawn), the activity change, less the hit threshold was -6.2%.

With `CCOc1ccc(C(=O)NC(=S)N(Cc2ccccc2)Cc2ccccc2)cc1`, the activity change, less the hit threshold was -5.6%.

Regarding `O=c1c(-c2ccc(Cl)cc2)[n+]([O-])c2ccccc2n1O`, the activity change, less the hit threshold was 92.9% (active).

In the case of `COCCCN1C(=O)C(=O)/C(=C(/O)c2ccc(S(=O)(=O)N3CCOCC3)cc2)C1c1ccc(F)cc1` (stereo not drawn), the activity change, less the hit threshold is -9.9%.

`CCSc1nc(=S)cc(C)[nH]1`: the activity change, less the hit threshold was 48.7% (active).

Consider `CCN1C(=O)[C@H]2[C@@H](c3ccc(-c4ccc(OC)cc4)cc3)N[C@@](C)(C(=O)OC)[C@H]2C1=O`, for which the activity change, less the hit threshold was -17.6%.

On to `CCOC(=O)CC(=O)CSc1nc2c(C)c(C)ccc2cc1C`, for which the activity change, less the hit threshold is -15.8%.

Take `CCCCN(CCCC)C(=S)NC(=O)c1ccccc1Cl`: the activity change, less the hit threshold is 89.6% (active).

For the compound `CCOc1ccccc1CNC(=O)CNC(=O)c1cccs1`, the activity change, less the hit threshold is -20.9%.

Take `CC(C)Oc1ccccc1C1(c2ccccc2)NC(=O)NC1=O` (stereo not drawn): the activity change, less the hit threshold is -22.4%.

For the compound `COc1cc(CNn2nnnc2N)ccc1OCC(=O)NC(C)(C)C`, the activity change, less the hit threshold was -20%.

With `Cc1ccc(/C=N/Nc2nc(C(C)(C)C)cs2)o1`, the activity change, less the hit threshold is -0.3%.

On to `Cc1csc(NC(=O)C2C3C=CC(C3)C2C(=O)O)n1` (stereo not drawn), for which the activity change, less the hit threshold is -13.2%.

`CN1CCN(c2ccc(NC(=O)c3ccc(Br)o3)cc2)CC1`: the activity change, less the hit threshold is -6.3%.

For the compound `C=CCNC(=S)NC(=O)c1ccc(C)c(Br)c1`, the activity change, less the hit threshold was -17.6%.

On to `CCC(C)NC(=O)Cn1nc(C(F)(F)F)c2c1CCCC2` (stereo not drawn), for which the activity change, less the hit threshold is -23.4%.

As to `CCOC(=O)CP(=O)(c1ccccc1)c1ccccc1`, the activity change, less the hit threshold was -20%.

Turning to `C=CCN(c1ccc(Cl)cc1)S(=O)(=O)c1cccc(C(=O)O)c1`, the activity change, less the hit threshold was 4.4% (active).

Turning to `CC(C)CN(C(=O)COC(=O)CNC(=O)c1ccccc1F)c1c(N)n(Cc2ccccc2)c(=O)[nH]c1=O`, the activity change, less the hit threshold is -7.7%.

In the case of `Cc1ccsc1/C=C1/SC(=O)N(CC(=O)N2CCCC2)C1=O`, the activity change, less the hit threshold was -18.9%.

`O=S(=O)(NC(=S)NC1CCCCC1)c1ccc(Cl)cc1`: the activity change, less the hit threshold is 19.8% (active).

`Cn1c(=O)[nH]c(=O)c2c1nc(CN1CCN(c3ccccc3F)CC1)n2CCCc1ccccc1`: the activity change, less the hit threshold was -12.9%.

As for `O=C(NC(=S)N1CCN(c2nc(-c3ccccc3)cs2)CC1)c1cncc(Br)c1`, the activity change, less the hit threshold was 45.1% (active).

Regarding `CCOc1ccc(OCC(=O)OCC(=O)N2CCN(C(=O)c3ccco3)CC2)cc1`, the activity change, less the hit threshold was -10.5%.

Take `Cc1ccc2[nH]c(C(=O)O)c(-c3ccccc3)c2c1`: the activity change, less the hit threshold is -8.1%.

Regarding `C=C(C)C1CC=C(C)/C(=N/NC(=O)CCC(=O)Nc2ccccc2Cl)C1` (stereo not drawn), the activity change, less the hit threshold is -11.1%.

`COc1ccc(/C=C2/S/C(=N/N=C3\CC4CCC3(C)C4(C)C)NC2=O)cc1` (stereo not drawn): the activity change, less the hit threshold was -9.1%.

Consider `Cc1ccc(-c2nc(CS(=O)(=O)CC(=O)NCCN3CCOCC3)c(C)o2)cc1`, for which the activity change, less the hit threshold is -12.6%.

Take `O=C(Nc1nnc(C2=COCCO2)o1)c1ccc(Br)cc1`: the activity change, less the hit threshold was -2.3%.

`Cc1csc2ncc(C(=O)N3c4ccccc4CC3C)c(=O)n12` (stereo not drawn): the activity change, less the hit threshold was -9.8%.

In the case of `CCOC(=O)Cn1cc(C=O)c2ccccc21`, the activity change, less the hit threshold is -12.9%.

For `CCC(c1nnc(SCC(=O)NCCc2ccc(Cl)cc2Cl)o1)N(C)C` (stereo not drawn), the activity change, less the hit threshold was -31.5%.

As for `CCCCOc1ccc(-c2c(C#N)c(N)[nH]c(=S)c2C#N)cc1`, the activity change, less the hit threshold is -10.1%.

As for `CCOC(=O)c1c(CC(C)C)csc1NC(=O)c1ccccc1C(=O)O`, the activity change, less the hit threshold was -7.7%.

With `COC(=O)CC1C(=O)NCCN1C(=S)NC(=O)c1sc2ccccc2c1Cl` (stereo not drawn), the activity change, less the hit threshold is -11.2%.

Take `CCCc1cc(C(=O)NNC(=S)Nc2cccc(C)c2)cs1`: the activity change, less the hit threshold was -16.5%.

For the compound `CCc1nnc(NC(=O)COc2ccc([N+](=O)[O-])cc2)s1`, the activity change, less the hit threshold was -12.5%.

Regarding `COc1cccc(OCC(=O)NNC(=O)C(=O)Nc2cccc(C)c2)c1`, the activity change, less the hit threshold is 33.1% (active).

Turning to `Cc1nnc2ccc(-c3cccc(NC(=O)c4ccc(Cl)nc4)c3)nn12`, the activity change, less the hit threshold is -16.1%.

On to `CCCCOC(=O)Cn1c2ccc(OC)cc2c2nc3ccccc3nc21`, for which the activity change, less the hit threshold is -3.3%.

Take `Cc1cc(C)c(S(=O)(=O)NCc2ccccn2)c(C)c1`: the activity change, less the hit threshold is -18.8%.

As to `Fc1cccc2sc(Nc3nnc(-c4ccccc4)o3)nc12`, the activity change, less the hit threshold was 79.5% (active).

Take `C/C(=C/CCC(C)[C@H]1CC[C@@]2(C)C3=C(CC[C@]12C)[C@@]1(C)CCC(=O)C(C)(C)[C@@H]1CC3)C(=O)O` (stereo partly drawn): the activity change, less the hit threshold is -36.3%.

For the compound `COc1cccc(C(=O)NNC(=O)C(=O)Nc2ccc(OC)cc2OC)c1`, the activity change, less the hit threshold was 29.6% (active).

For `CN(C(=S)NC(=O)c1ccccc1)C1CCCCC1`, the activity change, less the hit threshold was 2% (active).

As to `CCC1(C)Cc2c(sc3nc(SC)[nH]c(=S)c23)CO1` (stereo not drawn), the activity change, less the hit threshold was 101% (active).

In the case of `c1cnc2c(Oc3ncnc4sccc34)cccc2c1`, the activity change, less the hit threshold is -17%.

On to `CCOC(=O)c1sc2nc(N3CCOCC3)c3c(c2c1N)CCN(Cc1ccccc1)C3`, for which the activity change, less the hit threshold is 0.1% (active).

Turning to `Cc1ccc(C(=O)CC(=O)c2cc(Cl)ccc2O)cc1`, the activity change, less the hit threshold was -19.3%.

Consider `CC(NS(=O)(=O)c1ccccc1)C(N)=O` (stereo not drawn), for which the activity change, less the hit threshold was -21.1%.

`CNC(=S)Nc1sc2c(c1C(=O)OC)CCC2`: the activity change, less the hit threshold was 8.9% (active).

Take `CC(=O)/C=C1/C(=O)Nc2ccccc21`: the activity change, less the hit threshold is -27.4%.

As to `Cc1c(/C=C2\SC(=O)N(CC(=O)Nc3ccc4c(c3)OCO4)C2=O)c2ccccc2n1C`, the activity change, less the hit threshold was -15.7%.

For the compound `Cc1n[nH]c(C)c1CCNC(=O)C1CCC(=O)N(Cc2ccccc2F)C1` (stereo not drawn), the activity change, less the hit threshold was -14%.

Turning to `COc1cc2c(cc1OC)C(C)N(C(=S)NC(=O)c1ccccc1)CC2` (stereo not drawn), the activity change, less the hit threshold is -10.9%.

For the compound `CCCCNC(=O)c1onc(CSc2nc3ccccc3[nH]2)c1C(=O)NCCCC`, the activity change, less the hit threshold is -19%.

For the compound `Nc1ccc2nc(-c3cccs3)[nH]c2c1`, the activity change, less the hit threshold is -8.8%.

As for `CC1CCCC(NC(=S)NC(=O)c2cncc(Br)c2)C1C` (stereo not drawn), the activity change, less the hit threshold is -12%.

With `Cc1ccc(S(=O)(=O)NC(=S)NC2CCCCC2)cc1`, the activity change, less the hit threshold is -11.5%.

Turning to `CC(C)n1c(=S)[nH]c2scc(-c3cccs3)c2c1=O`, the activity change, less the hit threshold was 97.6% (active).

For the compound `CCN1CCN(CCNC(=O)CCCn2nc(C)c3c(C)n(-c4ccc(C)cc4)nc3c2=O)CC1`, the activity change, less the hit threshold is -21%.

On to `c1ccc(-c2csc(Nc3ccc4c(c3)OCCO4)n2)cc1`, for which the activity change, less the hit threshold is -20.3%.

With `CS(=O)(=O)N(Cc1ccccc1)c1ccc(C(=O)Nc2ccc(C(N)=O)cc2)cc1`, the activity change, less the hit threshold is -23.7%.

In the case of `Oc1c(Br)cc(Br)cc1C=Nc1ccc2[nH]ncc2c1`, the activity change, less the hit threshold is 33% (active).

Regarding `O=C(Nc1nnc(-c2ccc3c(c2)CCCC3)o1)c1ccc(Cl)cc1Cl`, the activity change, less the hit threshold was 30.2% (active).

For `CCCCNC(=O)COC(=O)c1ccc(NC(C)=O)cc1`, the activity change, less the hit threshold is -20.3%.

Take `CCCn1c(=S)[nH]c2ccc(C(F)(F)F)cc21`: the activity change, less the hit threshold is -3.6%.

For the compound `O=C(CCc1ccccc1)Nc1nccs1`, the activity change, less the hit threshold is -23.4%.

`O=c1oc2ccccc2c2c1nc(C(F)(F)F)n2-c1ccccc1`: the activity change, less the hit threshold was -18.1%.
